The results in this text go back to the supplement of paper PMC6555819.

The subject of this test is LXRb:RXRa (NR concentration 270 nM, RXRa partner concentration 90 nM). Nature of the test: PBM binding z-score (relative to random genomic background probes); higher = stronger binding; sequences stand for … in GC…GCGATTGACAGCGTAGAATGAAGG
The protocol: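 Protein-binding microarray (Agilent 4x180K custom design, double-stranded 60-nt probes: 5' GC cap, 34-nt variable region, 24-nt constant primer region; full probe sequence given). Purified or IVT nuclear receptor:RXRα heterodimers (3:1 NR:RXRα, mostly 270:90 nM) or homodimers were incubated for 1 h in PBS with 2% milk and no ligand, then detected with Alexa488 antibodies. Fluorescence from o1-orientation probes (~5 replicates averaged) was converted to z-scores against 500 random hg19 background probes. Variable regions are seed direct-repeat (DR0–DR5) sites, all their single-nucleotide variants and half-site ablations.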
Regarding CGAACTAGGTCGCCAGGACAGTGAAGAGGTTGGA, the PBM binding z-score was -0.222.

In turn, GCTGCTAGGTCAACTGATGGCCAGCTAAAGCTCG gave a PBM binding z-score of 1.66.

Sequence TCTCGGAGGAAACGAAAGGTCAGAGCTCGACATC displayed a PBM binding z-score of 3.1.

ATATGTAGGTTAGCTGAGGTCATTCAGACTAGGC: the PBM binding z-score stood at 4.72.

Regarding CCTACTGGGCCACTAAAGGTCATTGATTCAGTGA, the PBM binding z-score came to 5.49.

AGAATGAGATTACCAAAGATCAGGGAAACGCTTG came in with a PBM binding z-score of -0.266.

As to GCATATAGGTAATACAAGGTCAAAGTCCGATTGT, the PBM binding z-score is 5.63.

The sequence TCTGCTAGGTCATCGATGGTCAGCTAATCTGCTA yielded a PBM binding z-score of 1.73.

For the sequence TCTTGTAGGTCAATAGAGGTTAAGAAAGTGCGCT, the PBM binding z-score is 5.11.

As for CGTCAAAGTTCAACTAAGGTTACGTAAAGCACGC, the PBM binding z-score was 5.4.

In the case of CGTCAAACTTCAACTAAGGTAACGTAAAGCACGC, the PBM binding z-score was found to be 0.543.

Sequence CCTTACGGGTCACTCCAGGTTATATCATCGGAGT came in with a PBM binding z-score of 5.38.

CCTACTGGACCAAGGTCATTGATCAGTCAAAGCA came in with a PBM binding z-score of 3.46.

In turn, TCTGCTAGGTCAACGTTGGTCAGCTAATCTGCTA registered a PBM binding z-score of 1.61.

The sequence TAGCCTAGTTCATTCAGGGGCCAGTATAGAAAGC returned a PBM binding z-score of 0.643.

Consider TAGCCTAGGTCGTTCAGGGGCCAGTATAGAAAGC, for which the PBM binding z-score was 0.582.

TCTTGTAGATCAATAGAAGTTAAGAAAGTGCGCT showed a PBM binding z-score of 0.436.

In the case of CGAACAAGGTCACCAGGACAGTGAAGAGGTTGGA, the PBM binding z-score turned out to be 4.28.

As to GATACAGGGTCGGCTAGAGGCCAGAGTATGGAAA, the PBM binding z-score amounted to 0.129.

For GCTGCTAGTTCAACTGATGGTCAGCTAAAGCTCG, the PBM binding z-score is 0.0556.

On to AGCGAAAGGTCGAGGTGAGTATAGAGAAAGGGAA, for which the PBM binding z-score amounted to 2.7.

Consider CGTCCAAGGTTAAGGTCAGTGAAAGAGACTCGAA, for which the PBM binding z-score turned out to be 2.62.

Turning to GCTGCGAGGTCAACTGATGGTCAGCTAAAGCTCG, the PBM binding z-score is 5.07.

In turn, ATCGAAAGGTCGTGAGGTAAGTATACAGAAAGGC yielded a PBM binding z-score of 3.5.

AGAATGGGGTTATACGTAGATCAGGGAAGAAAGT displayed a PBM binding z-score of 4.38.

Sequence TCTAGTTGGTCACGGAGGTCCCACACGACGGGTA had a PBM binding z-score of 0.167.

Sequence CCTACTGGTCCAAGGTCATTGATCAGTCAAAGCA yielded a PBM binding z-score of 3.52.

Regarding CGAACTAGGTCAAGGGACAGTGAAAGGCGACGTA, the PBM binding z-score was found to be 1.33.

In turn, GATACAGGGTCAGCTACAGGCCAGAGTATGGAAA came in with a PBM binding z-score of 2.51.

In the case of CGTCAAAGATCAAGGTAACGTAACAGAAAGCAGC, the PBM binding z-score stood at 0.0744.

CGTCCGAGGTCAAGGTCAGTGAAAGAGACTCGAA showed a PBM binding z-score of 5.26.

Sequence AATACAAGGTCATCGTAGGCCAGAGTACGCACAG showed a PBM binding z-score of 5.13.

Consider GGAACGAGGTCATTCGAGTTGATAGCATGGCGAT, for which the PBM binding z-score was 4.8.

In turn, TATTCAGGGTCAAAGGCCAGAGTACGAATGTCGA showed a PBM binding z-score of 5.77.

ACTTAAGGGTCAACGAGGTTATAGCACGCGTATA displayed a PBM binding z-score of 5.33.

Take ATATGTAGGTTAGCTGGGGTCCTTCAGACTAGGC: the PBM binding z-score amounted to 0.853.

Regarding TAGCCGAGGTCATTCAGGGGCCAGTATAGAAAGC, the PBM binding z-score turned out to be 5.52.

CGAACAAGGTCATTGACAGGACAGTGAATAGTAA displayed a PBM binding z-score of 4.62.

Sequence ATCTCTAGGTTAAGATAGTTCAGTGAATGCAAAT gave a PBM binding z-score of 3.33.

CCTGCGAGGTCATGGTCAGCTAATCTACAGTATG displayed a PBM binding z-score of 4.6.
